Measurements from PubChem BioAssay AID1566 (Sanford-Burnham Center for Chemical Genomics, 2009).
The campaign covered roughly 290,000 compounds. About 1,800 (0.62%) were called active. Rule as the data show it: active = inhibition above about 50%; inactive = the rest. Many of the other results were omitted from the sample, so actives are more common in it than they were.

Assay: NOD2 signaling inhibitors, cell-based, luminescence, uHTS, HEK293 (AID 1566)
Settings: HEK293 NOD2/NF-kB luciferase reporter, at 4 µM, hits give high values
For `COCCn1c(C)cc(C(=O)COC(=O)c2ccc(Br)o2)c1C`, the inhibition was 4.7% (inactive). For `CCC1(CC)NC(=O)N(CC(=O)NC(=O)NCc2ccccc2)C1=O`, the inhibition was -0.6% (inactive). In the case of `O=C1CCCN2N=C(SCC(=O)N3CCCCC3)SC2=N1`, the inhibition is reported as 5.8% (inactive). In the case of `Oc1c(Br)cc(Br)cc1CNc1nccs1`, the inhibition is reported as 57% (active). With `CC(C)CNC(=O)c1cccc(C(=O)NCC(C)C)c1` the inhibition was 7.3% (inactive). With `CCOCC(=O)Nc1ccccc1C(=O)O` the inhibition was 5.3% (inactive). With `Cc1cc(C)c2c(N)c(C(=O)Nc3ncc(C)s3)sc2n1` the inhibition was 62% (active). In the case of `Cc1ccc(S(=O)(=O)N2CCN(CC(=O)Nc3ccc([N+](=O)[O-])cc3)CC2)cc1C`, the inhibition is reported as -86.3% (inactive). For `Cc1cc(NC(=O)CN(C)S(=O)(=O)c2cccc(Cl)c2)no1`, the inhibition was 0.9% (inactive). For `Cc1cccc(-c2nc3c(c(SCC(=O)N4CCOCC4)n2)Cc2c(CO)cnc(C)c2O3)c1`, the inhibition was 42.3% (inactive). With `O=C(CC(Nc1ccc(Cl)cc1Cl)C(=O)O)c1ccccc1` (stereo unspecified) the inhibition was 61.2% (active). In the case of `COc1ccc(N=Cc2cc(Cc3ccccc3Cl)cc([N+](=O)[O-])c2O)cc1OC`, the inhibition is reported as -10.2% (inactive). For `CC(O)c1cccc(NC(=O)CCC(=O)O)c1` (stereo unspecified), the inhibition was 0.6% (inactive). For `CCN(CC)S(=O)(=O)c1cc(NC(=O)[C@@H](NC(N)=O)C(C)C)ccc1C`, the inhibition was 6.6% (inactive). With `CCOC(=O)N1CCN(C(=O)C2CCCN(c3ncnc4c3nc3n4CCCCC3)C2)CC1` (stereo unspecified) the inhibition was 7.5% (inactive). With `Cc1sc2ncnc(NCC(O)c3ccccc3)c2c1C` (stereo unspecified) the inhibition was 40.2% (inactive). In the case of `COc1ccc(C(=O)NC(=S)Nc2ccc(N3CCOCC3)cc2)cc1Cl`, the inhibition is reported as 13.8% (inactive). With `Cc1c(OCC(=O)NC(Cc2ccc(Cl)cc2)C(=O)O)ccc2c3c(c(=O)oc12)CCCC3` (stereo unspecified) the inhibition was 7.1% (inactive). In the case of `COc1cc(C(=O)OCC(=O)N2CCCCC2C)ccc1OCc1c(C)noc1C` (stereo unspecified), the inhibition is reported as -27.2% (inactive). In the case of `COC(=O)c1sccc1NC(=O)CSc1ccccc1NS(=O)(=O)c1ccc(Cl)cc1`, the inhibition is reported as 28.6% (inactive). For `O=C(OC1CCCCC1)c1ccc(NC(=O)C2CCCCC2)cc1`, the inhibition was 8.6% (inactive). In the case of `N#CC1=C(N)Oc2n[nH]c(-c3cccnc3)c2C1c1cc(F)ccc1F` (stereo unspecified), the inhibition is reported as -1.5% (inactive). For `COc1cc2ncnc(NCc3ccccc3)c2cc1OC`, the inhibition was -17.4% (inactive). For `Cc1ccc(NC(=O)C(C)Sc2n[nH]c(CNc3ccccc3)n2)cc1` (stereo unspecified), the inhibition was 3.6% (inactive). With `COc1cccc(-c2cc(C(F)(F)F)n3ncc(C(=O)N4CCc5ccccc5C4)c3n2)c1` the inhibition was 17.4% (inactive). In the case of `O=S(=O)(Nc1ccc(N2CCOCC2)cc1)c1ccc(F)cc1F`, the inhibition is reported as -1.9% (inactive).
